# HCMV inh: human cytomegalovirus inhibition; HFF cells, HCMV-luciferase reporter, 72 h; stronger effect = lower value; activity change, negative = inhibition, % at 57.5 µM; 410,000 tested, 4.5% active; AID 1259415; in the data active = activity change below about -60%; inconclusive = no clear call, values can overlap the other calls; inactive = above about -39%
#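 Luciferase read-out from HCMV-luciferase-infected HFFs (MOI 1 PFU/cell) 72 h post infection at 37C; compounds added after 16 h cell attachment; activity normalized between buffer-only basal and Salinomycin (10uM) inhibitor controls.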
# Pf growth 96h: P. falciparum growth inhibition at 96 hour, primary screen for plastid delayed-death inhibitors | P. falciparum luciferase reporter growth, 96 h | Potency, µM (top dose mostly 28.7 µM), for the others: at the top dose activity change, negative = inhibition, hits mostly inhibitors | 320,000 tested, 6.9% active; note: potency is the fitted concentration of half-maximal effect
#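 96 h incubation, 37 C, 5% CO2, of luciferase-reporter P. falciparum-infected RBCs (2% hematocrit, 0.05% parasitemia final) with test compounds; endpoint luminescence.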
# HCV inhibitor: blocks hepatitis C virus; 340,000 tested, 3.4% active; Potency, µM (doses to about 41.8 µM), for the others: at the highest dose activity change, negative = inhibition, usual class: inhibitors; Huh7.5.1 HCVcc-Cre infection, luciferase reporter, 44 h; note: potency is the fitted concentration of half-maximal effect
#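 Luciferase read-out (15 sec integration) after a 15 min room-temperature substrate step quantifies HCVcc-Cre infection. Cells, 1,000 per well, had compound added 4 h post-plating, then virus at ~0.5 moi, and were cultured 44 h.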
# Pf growth 48h: inhibits P. falciparum growth in the first generation, 48 h | 310,000 tested, 5.9% active | Potency, µM (top dose mostly 28.7 µM), for the others: at the highest dose activity change, negative = inhibition, most hits filed as inhibitors | P. falciparum luciferase growth in erythrocytes, 48 h; note: potency is the fitted concentration of half-maximal effect
#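 Erythrocytes infected with P. falciparum carrying an integrated firefly luciferase reporter (2% hematocrit, 0.1% parasitemia final) were exposed to compounds in RPMI 1640 with 0.5% Albumax at 37 C, 5% CO2. Growth inhibition was scored as reduced luminescence.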
# Active calls of the source: *; u = inconclusive; x = no result given; [ ] = dose if it differs, or a comment. Only some compounds are listed: those with a hit (about 13% of all), similar ones and a draw of the others. Unless noted, calls come from the whole dose curve; as a rule, active = well fitted inhibition curve with a large enough effect; inconclusive = small, poorly fitted or top-dose-only effect, or another doubt; inactive = no such curve, though single readings can be large or run the other way. % is set by controls: 0 for no effect and ±100 for the full control effect.
SMILES,HCMV inh,Pf growth 96h,HCV inhibitor,Pf growth 48h
C/C(CCc1ccco1)=N/NC(=O)CCC(=O)Nc1ccc(Br)cc1,-28,10µM*,-12%,4%
O=C(c1cc(-c2ccc(O)cc2)on1)N1CCc2ccccc2C1,7,0.37µM*,-6%,x
C1=C[C@@H]2CCN(Cc3ccccc3)Cc3cccc(c32)C1,32,7.4µM*,5%,8.3µM*
CC(C)C[C@@H]1COc2cccc(NCCO)c2S(=O)(=O)N1,4,x,x,x
Cc1c(C(=O)N2CCC(C)CC2)c(S(=O)(=O)N2CCN(c3ccc(Cl)cc3)CC2)c(C)n1C,23,x,x,x
CC(C)OCCCn1c(=O)c2ccccc2n2c(-c3cc(Cl)ccc3O)nnc12,-20,x,x,x
Cc1ccc(S(=O)(=O)c2nc(-c3cccs3)oc2SCC(=O)Nc2cc(C)cc(C)c2)cc1,-11,x,x,x
Cn1cc(CN2CCC(C(=O)Nc3cccc(-c4cccc(F)c4)c3)CC2)cn1,-1,u,10µM*,-26%
CC(=O)N(C1=C(N)C(=O)c2ccccc2C1=O)C(C)C,4,9.3µM*,4%,13µM*
CN(c1ccccc1)S(=O)(=O)c1cccc(NC(=O)CN2C(=O)NC3(CCCCC3)C2=O)c1,4,u,3.2µM*,-4%
C=CCNC(=O)/C(C#N)=C/c1ccc(OS(=O)(=O)c2ccc(C)cc2)c(OC)c1,-99*,-24%,13%,-13%
COc1ccc(-n2c(C)nc3c(cnn3-c3ccc(C)c(C)c3)c2=O)cc1,18,10µM*,9%,x
Cc1cccc(N2C(=O)NC(=O)/C(=C\c3cnc(-c4ccccc4)nc3)C2=O)c1,-10,u,11µM*,2%
COCCn1c(SCCCC(=O)c2ccc(Br)cc2)nnc1-c1ccncc1,-71*,13µM*,7.9µM*,x
COc1ccc(Cl)cc1NC(=O)CSC1=Nc2ccccc2C2=NC(CC(=O)NC3CCCCC3)C(=O)N12 (centres undefined),-1,x,x,x
Cc1ccc(NC(=O)C(OC(=O)c2cc(C)oc2C)c2ccccc2)cc1 (centres undefined),-61*,u,-6%,5%
O=C(Nc1ccc(OC(F)(F)F)cc1)c1cccc(-n2cnnn2)c1,-32,10µM*,-20%,u
CCOc1ccccc1NC(=O)Nc1nnc(N2CCCCCC2)s1,13,x,x,x
O=C1C(=O)c2ncccc2-c2cccnc21,x,-23%,x,0.67µM*
COc1ccc(S(=O)(=O)N2CCOCC2)cc1NC(=O)Cc1c(Cl)cccc1Cl,2,8.3µM*,-6%,u
COc1ccc2c(c1)N(C)/C(=C/c1cccc[n+]1C)S2,-99*,u,3.5µM*,0.37µM*
O=[N+]([O-])c1ccc(N2CCN(C(=S)Nc3cccc(F)c3)CC2)cc1,-17,-14%,u,3.3µM*
Cc1nn2c(NCCOCCO)c3c(nc2c1-c1ccccc1)CCC3,-33,u,-29%,45%
COc1ccc(N2CCN(c3cc(C)c4ccc(O)cc4n3)CC2)cc1,5,126%,3%,13µM*
Cc1ccnc(NCc2c(O)ccc3ccccc23)c1,52,0.093µM*,-5%,1%
SMILES,HCMV inh,Pf growth 96h,HCV inhibitor,Pf growth 48h
Cc1cccnc1Nc1ncnc(N)c1[N+](=O)[O-],-20,u,17%,8%
CNc1cc(N2CCCCCC2)ccc1[N+](=O)[O-],-39,10%,-23%,-16%
Nc1ccc(C(=O)OCCCc2nc3cc4ccccc4cc3[nH]2)cc1,u,u,-16%,u
Cc1ccc(O)c(Nc2c3ccccc3nc3ccccc23)c1,-36,22%,10µM*,u
Cc1cc(Cl)ccc1NS(=O)(=O)c1c(C(=O)N2CCC(C)CC2)c(C)n(C)c1C,1,x,x,x
CCOCCCNC(=O)NC(C)c1c(-n2cccc2)sc2c1CCN(CC)C2 (centres undefined),17,x,x,x
CCOC(=O)c1cnc(-n2nc(C)cc2C)nc1NCc1ccccc1,-73*,15%,u,1.7µM*
COc1ccccc1C(=O)N1CCN(c2nc3cc(C)cc(C)c3cc2C#N)CC1,-19,x,x,x
CCn1cc(C(=O)NCCc2ccc(Cl)cc2)c(=O)c2cc(S(=O)(=O)N3CCc4ccccc4C3)ccc21,18,x,x,x
Cc1cc(N=Nc2ccccc2C)ccc1N,27,x,13µM*,x
Cc1cc(C)cc(Oc2cc(NC(=O)c3cn(C)nc3C)cc([N+](=O)[O-])c2)c1,-33,8.3µM*,-9%,x
C[C@H](NC(=O)c1nc[nH]c1C(=O)NCc1ccc(CNC(=O)OC(C)(C)C)cc1)C(=O)OC(C)(C)C,18,1.3µM*,u,u
COCCn1c(-c2ccc(C)cc2)nc2oc3cc(OC)ccc3c(=O)c2c1=O,37,u,-13%,4.1µM*
COC(=O)[C@@H]1C[C@H]2CC[C@H](O)C[C@H]2N1Cc1ccccc1OS(=O)(=O)c1ccc(C)cc1,-17,u,-30%,10µM*
CCOc1ccc(NC(=O)CN(C)C(=O)c2csc3c2CCCC3)cc1OCC,-1,u,u,13µM*
CCOC(=O)COc1ccccc1/C=C\[N+](=O)[O-],x,107%,u,15µM*
COCCn1c(SCC(=O)Nc2ccc(Br)cc2)nc2c([nH]c3ccccc32)c1=O,23,x,x,x
Cc1ccc(Cn2nnc3c(=O)n(Cc4cc(C)ccc4C)cnc32)cc1,72,1.5µM*,-4%,u
O=C(NCCc1ccccc1)C1CCN(c2ncnc3c2nc2n3CCCCC2)CC1,41,x,x,x
O=C(Nc1cccc(-n2cnnn2)c1)c1cc(Cl)nc(Cl)c1,u,4.7µM*,u,9.3µM*
COc1ccc2c(c1)c(CC(=O)Nc1ccc(C(C)=O)cc1)c(C)n2C(=O)c1ccc(Cl)cc1,19,-26%,-28%,-20%
CN(Cc1ccccc1)C(=O)c1cccc(NC(=O)Cc2ccc(NC(=O)C3CCN(C(=O)CCc4ccccc4)CC3)cc2)c1,-91*,x,2.2µM*,x
CCOC(=O)C1(CCOc2ccccc2)CCN(Cc2cccc(OC)c2O)CC1,-18,-22%,u,0.59µM*
CCOc1cc(OCC)cc(C(=O)Nc2cccc(-c3nc4ccccc4[nH]3)c2)c1,-98*,x,x,x
COc1cccc(NC(=O)C2CCCN2S(=O)(=O)c2ccc3nc(-c4ccccc4)[nH]c3c2)c1 (centres undefined),-36,x,x,x
CC(Oc1ccc2c3c(c(=O)oc2c1)CCCC3)C(=O)NCCN1CCOCC1 (centres undefined),0,9%,-2%,12%
CCOc1ccc(-c2nonc2NC(=O)COc2ccc(C)c(C)c2)cc1OCC,11,x,x,x
CCCCn1c(=NC(=O)c2ccco2)c(C(=O)OCC)cc2c(=O)n3cccc(C)c3nc21,-5,5.9µM*,u,12µM*
